Assay results: PubChem BioAssay (EPA / NIEHS)
Where “and” joins values, the source holds several entries; their conditions need not be identical. Equal entries are not always repeated. Records with an inconclusive call do not appear. The source holds several records for some structures; these can differ, active in one and inactive in another. Calls of active or inactive are those of the source. Rule for the calls, unless noted: active = hit-call score of the fitted dose curve at least 0.9, where 1 is the maximum; inactive = score below 0.9.

Legend:
[1] = target: Nuclear respiratory factor 1 (Homo sapiens) (UniProt Q16656); assay: ATG_NRF1_CIS: Attagene CIS-FACTORIAL HepG2 Assay for human Nuclear Respiratory Factor 1 (NRF1) Orphan Gene (AID 2282987); settings: HepG2 NRF1 cis-element reporter, Attagene multiplex; actives raise or lower the signal
Nuclear respiratory factor 1 (Homo sapiens), sequence (Q16656 whole entry, looked up): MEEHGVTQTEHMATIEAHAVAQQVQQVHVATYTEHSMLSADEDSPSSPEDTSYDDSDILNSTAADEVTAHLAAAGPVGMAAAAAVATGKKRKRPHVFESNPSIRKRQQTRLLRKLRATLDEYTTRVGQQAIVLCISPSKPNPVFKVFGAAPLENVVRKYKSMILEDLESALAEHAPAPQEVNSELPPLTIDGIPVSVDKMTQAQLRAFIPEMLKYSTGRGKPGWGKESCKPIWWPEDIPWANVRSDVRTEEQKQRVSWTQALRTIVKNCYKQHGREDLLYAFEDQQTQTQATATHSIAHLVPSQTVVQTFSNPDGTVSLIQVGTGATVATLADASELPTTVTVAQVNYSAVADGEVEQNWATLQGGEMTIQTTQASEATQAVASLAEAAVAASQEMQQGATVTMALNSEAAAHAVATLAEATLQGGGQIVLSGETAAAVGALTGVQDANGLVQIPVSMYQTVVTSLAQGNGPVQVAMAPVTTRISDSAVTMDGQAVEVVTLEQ
Outline: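 Human hepatoma HepG2 cells carrying transfected promoter-regulated reporter units were incubated with test chemicals for 24 h. Reporter transcripts were measured by RT-PCR plus capillary electrophoresis, and endpoints derived by bidirectional fitting with DMSO as baseline.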

[2] = ATG_NFI_CIS: Attagene CIS-FACTORIAL HepG2 Assay for human Nuclear Factor I (NFI) (AID 2282989); settings: HepG2 cis-regulatory reporter, NFI response element transcription; actives raise or lower the signal
Outline: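 Cells: human liver HepG2, transiently transfected with promoter-regulated reporter transcription units. Exposure 24 h. Detection: fluorescent RT-PCR products separated by capillary electrophoresis, normalised to DMSO negative control.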

[3] = target: Myc proto-oncogene protein (Homo sapiens) (UniProt P01106); assay: ATG_Myc_CIS: Attagene CIS-FACTORIAL HepG2 Assay for human Myelocytomatosis (Myc) Proto-Oncogene Transcription Factor (AID 2282990); settings: HepG2, Attagene cis-reporter transcription factor activity; actives raise or lower the signal
Myc proto-oncogene protein (Homo sapiens), sequence (P01106 whole entry, looked up, the tested form may be a part): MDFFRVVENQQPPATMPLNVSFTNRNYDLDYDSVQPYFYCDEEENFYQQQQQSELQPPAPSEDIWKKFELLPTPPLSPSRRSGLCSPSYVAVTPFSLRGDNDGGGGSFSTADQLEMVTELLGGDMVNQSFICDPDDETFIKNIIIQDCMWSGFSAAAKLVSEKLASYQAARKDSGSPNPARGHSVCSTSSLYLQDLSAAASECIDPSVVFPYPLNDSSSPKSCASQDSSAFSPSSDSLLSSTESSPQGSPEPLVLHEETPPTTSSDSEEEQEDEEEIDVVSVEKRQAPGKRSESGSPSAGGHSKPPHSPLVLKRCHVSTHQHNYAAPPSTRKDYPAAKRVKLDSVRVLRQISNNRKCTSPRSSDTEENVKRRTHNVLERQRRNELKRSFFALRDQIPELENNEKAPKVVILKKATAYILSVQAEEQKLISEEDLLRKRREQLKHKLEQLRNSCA
Outline: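 After 24 h chemical treatment of HepG2 cells carrying multiplexed cis-regulated reporter constructs, reporter transcripts quantified by RT-PCR and capillary electrophoresis of fluorescent fragments. Gain or loss fitted against DMSO baseline.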

[4] = ATG_NF_kB_CIS: Attagene CIS-FACTORIAL HepG2 Assay for human Nuclear Factor Kappa B (NF-kB) (AID 2282991); settings: HepG2 Attagene cis-factorial NF-kB reporter mRNA; actives raise or lower the signal
Outline: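 Multiplexed cis-reporter assay in transiently transfected HepG2. 24 h treatment; RNA isolated, RT-PCR, labelled fragments resolved by CE. DMSO baseline.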

[5] = ATG_NRF2_ARE_CIS: Attagene CIS-FACTORIAL HepG2 Assay for human Nuclear Factor Erythroid 2 Related Factor 2 (NFR2) response to Antioxidant Response Elements (ARE) (AID 2282992); settings: HepG2 Attagene ARE/NRF2 reporter, transcription factor activity; actives raise or lower the signal;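 for AC50: reporter mRNA level measured by RT-PCR and capillary electrophoresis fluorescence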
Outline: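 Transient MRTU transfection of HepG2; 24 h compound exposure; TriZol RNA, RT with oligo(dT), PCR, 6-FAM primer extension, HpaI cut, CE. Bidirectional fit vs DMSO.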

[6] = ATG_Oct_MLP_CIS: Attagene CIS-FACTORIAL HepG2 Assay for human Octamer-Binding Transcription Factor (Oct) (AID 2282993); settings: HepG2 Attagene cis-factorial Oct reporter, mRNA; actives raise or lower the signal
Outline: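 HepG2, transient MRTU transfection, cis promoter elements; 24 h dosing; RT-PCR/CE fluorescence read-out of reporter mRNA; fit both directions vs DMSO.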

[7] = target: Cellular tumor antigen p53 (Homo sapiens) (UniProt P04637); assay: ATG_p53_CIS: Attagene CIS-FACTORIAL HepG2 Assay for human p53 Transcription Factor (AID 2282994); settings: HepG2 p53 cis-element reporter, Attagene mRNA; actives raise or lower the signal
Cellular tumor antigen p53 (Homo sapiens), sequence (P04637 whole entry, looked up): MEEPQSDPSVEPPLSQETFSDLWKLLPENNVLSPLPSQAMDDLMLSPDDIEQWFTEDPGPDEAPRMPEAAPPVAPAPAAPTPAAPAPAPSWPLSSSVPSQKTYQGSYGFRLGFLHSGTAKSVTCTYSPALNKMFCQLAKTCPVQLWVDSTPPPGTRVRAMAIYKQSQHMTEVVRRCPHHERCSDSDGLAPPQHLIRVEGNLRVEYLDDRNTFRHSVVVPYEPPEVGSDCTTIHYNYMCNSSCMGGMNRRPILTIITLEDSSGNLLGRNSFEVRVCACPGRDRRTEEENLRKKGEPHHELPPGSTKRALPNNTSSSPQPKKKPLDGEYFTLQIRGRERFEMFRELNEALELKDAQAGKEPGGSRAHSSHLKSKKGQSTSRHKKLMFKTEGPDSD
Outline: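 HepG2, transient MRTU transfection (cis promoter elements, endogenous TFs); 24 h dosing; RNA isolation, RT-PCR, 6-FAM primer extension, HpaI digest, CE fluorescence; bidirectional fit vs DMSO.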

[8] = BSK_3C_TissueFactor: BioMAP Diversity Plus: 3C Assay for Tissue Factor Biomarker Activity (AID 2282997); settings: BioMAP 3C HUVEC, tissue factor biomarker readout; actives raise or lower the signal
Outline: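 Endothelial monolayers (human umbilical vein, primary) are dosed, incubated 24 h, and assayed for Tissue Factor by ELISA; DMSO serves as negative control for bidirectional fitting.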

[9] = BSK_3C_uPAR: BioMAP Diversity Plus: 3C Assay for Urokinase-type plasminogen activator receptor (uPAR) Biomarker Activity (AID 2282998); settings: BioMAP 3C HUVEC, uPAR biomarker ELISA; actives raise or lower the signal
Outline: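 A multiplexed primary-cell system built on human umbilical vein endothelium was used, with chemical present for 24 h before reading. Cell-surface uPAR was detected by ELISA; signal change in either direction counted against DMSO.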

[10] = BSK_4H_Eotaxin3: BioMAP Diversity Plus: 4H Assay for Eotaxin 3 Biomarker Activity (AID 2283000); settings: primary human endothelial cells (HUVEC); actives raise or lower the signal
Outline: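 ELISA quantitation of CCL26 (Eotaxin-3) protein from chemically dosed human vascular endothelial cells at 24 h; increases and decreases both scored relative to DMSO-treated baseline.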

[11] = target: human Peroxisome Proliferator-activated Receptor delta (PPARd), PPARD (gene 5467) (UniProt Q03181); assay: ATG_PPARd_TRANS: Attagene TRANS-FACTORIAL HepG2 Assay for human Peroxisome Proliferator-activated Receptor delta (PPARd) (AID 2283002; active = hit-call score of the fitted dose curve at least 0.9, where 1 is the maximum)
human Peroxisome Proliferator-activated Receptor delta (PPARd), PPARD (gene 5467), sequence (Q03181 whole entry, looked up, the tested form may be a part): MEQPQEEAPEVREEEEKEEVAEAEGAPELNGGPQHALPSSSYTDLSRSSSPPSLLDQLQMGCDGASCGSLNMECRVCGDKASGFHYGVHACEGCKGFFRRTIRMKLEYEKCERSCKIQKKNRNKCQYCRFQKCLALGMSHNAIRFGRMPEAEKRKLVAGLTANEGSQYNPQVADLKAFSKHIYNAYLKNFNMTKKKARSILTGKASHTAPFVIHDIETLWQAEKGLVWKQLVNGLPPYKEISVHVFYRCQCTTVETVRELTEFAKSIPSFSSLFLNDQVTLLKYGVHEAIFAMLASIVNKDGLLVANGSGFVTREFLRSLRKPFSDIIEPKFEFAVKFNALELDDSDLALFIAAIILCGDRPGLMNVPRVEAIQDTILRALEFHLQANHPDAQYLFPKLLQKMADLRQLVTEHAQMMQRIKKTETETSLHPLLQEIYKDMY
Outline: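 Read-out is induced reporter mRNA, quantified by RT-PCR with fluorescent labelling and capillary electrophoresis after 24 h dosing. Cells are HepG2 transiently carrying multiple GAL4-UAS reporter units driven by exogenous NR-GAL4 chimeras; DMSO serves as baseline.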

[12] = read-out: Intercellular Adhesion Molecule 1 (ICAM1), ICAM1 (gene 3383); assay: BSK_3C_ICAM1: BioMAP Diversity Plus: 3C Assay for Intercellular Adhesion Molecule 1 (ICAM1) Biomarker Activity (AID 2283003); settings: primary human endothelial cells (HUVEC); actives raise or lower the signal
Outline: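 Primary human umbilical vein endothelial cells in the BioMAP 3C system were exposed to chemicals for 24 h, then ICAM-1 was quantified by ELISA. Activity was fitted bidirectionally against the DMSO negative control baseline.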

[13] = BSK_3C_Proliferation: Cell Proliferation Assessment in the BioMAP Diversity Plus: 3C Assay (AID 2283006); settings: primary human endothelial cells (HUVEC);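 for AC50: potency may reflect either rise or fall in cell number versus DMSO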
Outline: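 Human umbilical vein endothelial cells were grown sub-confluent and exposed to chemical for 48 h, then fixed with 10% TCA and stained with 0.1% sulforhodamine B; absorbance at 560 nm gave relative cell number, fitted bidirectionally against DMSO baseline.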

[14] = target: Nuclear receptor subfamily 1 group I member 2 (Homo sapiens) (UniProt O75469); assay: ATG_PXR_TRANS: Attagene TRANS-FACTORIAL HepG2 Assay for human Pregnane X Receptor (PXR) (AID 2283008; active = hit-call score of the fitted dose curve at least 0.9, where 1 is the maximum)
Nuclear receptor subfamily 1 group I member 2 (Homo sapiens), sequence (O75469 whole entry, looked up, the tested form may be a part): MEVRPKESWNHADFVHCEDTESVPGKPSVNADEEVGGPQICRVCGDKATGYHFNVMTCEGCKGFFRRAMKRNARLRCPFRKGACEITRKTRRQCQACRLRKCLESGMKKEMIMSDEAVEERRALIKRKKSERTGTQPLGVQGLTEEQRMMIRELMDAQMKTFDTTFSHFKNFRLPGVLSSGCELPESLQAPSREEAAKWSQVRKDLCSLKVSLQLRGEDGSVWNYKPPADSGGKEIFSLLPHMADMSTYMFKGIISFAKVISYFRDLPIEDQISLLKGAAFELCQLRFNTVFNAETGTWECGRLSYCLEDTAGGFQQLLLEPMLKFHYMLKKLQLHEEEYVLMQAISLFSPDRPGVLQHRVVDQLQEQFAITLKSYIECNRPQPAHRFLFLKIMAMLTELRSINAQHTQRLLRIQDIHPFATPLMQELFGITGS
Outline: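 Read-out is fluorescence of labelled reporter cDNA fragments separated by capillary electrophoresis after RT-PCR and HpaI digestion. Source: HepG2 cells carrying PXR-GAL4/UAS reporter constructs, treated 24 h; activity fitted upward relative to DMSO.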

[15] = target: human Retinoic Acid Receptor beta (RARb), RARB (gene 5915) (UniProt P10826); assay: ATG_RARb_TRANS: Attagene TRANS-FACTORIAL HepG2 Assay for human Retinoic Acid Receptor beta (AID 2283004; active = hit-call score of the fitted dose curve at least 0.9, where 1 is the maximum)
human Retinoic Acid Receptor beta (RARb), RARB (gene 5915), sequence (P10826 whole entry, looked up, the tested form may be a part): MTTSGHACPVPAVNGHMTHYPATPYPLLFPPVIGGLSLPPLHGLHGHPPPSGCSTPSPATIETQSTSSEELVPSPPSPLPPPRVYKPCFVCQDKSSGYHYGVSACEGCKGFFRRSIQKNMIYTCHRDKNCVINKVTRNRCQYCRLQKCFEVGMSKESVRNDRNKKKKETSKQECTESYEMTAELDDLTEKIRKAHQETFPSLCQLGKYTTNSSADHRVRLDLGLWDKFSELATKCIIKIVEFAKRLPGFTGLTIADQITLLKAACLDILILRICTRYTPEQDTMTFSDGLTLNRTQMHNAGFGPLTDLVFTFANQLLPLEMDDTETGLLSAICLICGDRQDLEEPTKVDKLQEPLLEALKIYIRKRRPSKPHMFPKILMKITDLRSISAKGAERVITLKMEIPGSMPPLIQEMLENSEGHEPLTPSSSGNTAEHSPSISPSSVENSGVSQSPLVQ
Outline: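 Fluorescent capillary-electrophoresis detection of GAL4-UAS reporter mRNA defines the endpoint, with induction over DMSO-treated wells scored as activity. Transiently transfected human hepatoma HepG2 cells expressing exogenous NR–Gal4 proteins are exposed to test chemicals for 24 h.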

[16] = target: Retinoic acid receptor alpha (Homo sapiens) (UniProt P10276); assay: ATG_RARa_TRANS: Attagene TRANS-FACTORIAL HepG2 Assay for human Retinoic Acid Receptor alpha (RARa) (AID 2283005; active = hit-call score of the fitted dose curve at least 0.9, where 1 is the maximum)
Retinoic acid receptor alpha (Homo sapiens), sequence (P10276 whole entry, looked up, the tested form may be a part): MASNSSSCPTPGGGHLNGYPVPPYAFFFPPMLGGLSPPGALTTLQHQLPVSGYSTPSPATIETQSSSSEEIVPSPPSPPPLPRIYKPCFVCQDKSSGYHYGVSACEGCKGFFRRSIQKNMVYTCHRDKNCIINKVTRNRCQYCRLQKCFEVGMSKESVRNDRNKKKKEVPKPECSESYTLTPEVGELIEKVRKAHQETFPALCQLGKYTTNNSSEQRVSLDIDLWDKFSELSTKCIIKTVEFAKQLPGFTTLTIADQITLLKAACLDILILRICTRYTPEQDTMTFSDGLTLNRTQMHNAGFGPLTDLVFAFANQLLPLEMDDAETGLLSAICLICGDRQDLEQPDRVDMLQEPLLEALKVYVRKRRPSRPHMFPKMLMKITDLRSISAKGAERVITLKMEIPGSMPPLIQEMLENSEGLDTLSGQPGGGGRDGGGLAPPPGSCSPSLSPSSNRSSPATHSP
Outline: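 Reporter transcripts, measured by RT-PCR with fluorescent labeling and capillary electrophoresis after 24 h dosing, reflect activity of an exogenous human RARa–GAL4 fusion in transiently transfected HepG2. Fitted for increase relative to DMSO.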

[17] = target: Peroxisome proliferator-activated receptor gamma (Homo sapiens) (UniProt P37231); assay: ATG_PPARg_TRANS: Attagene TRANS-FACTORIAL HepG2 Assay for human Peroxisome Proliferator-activated Receptor-gamma (PPARg) (AID 2283007; active = hit-call score of the fitted dose curve at least 0.9, where 1 is the maximum)
Peroxisome proliferator-activated receptor gamma (Homo sapiens), sequence (P37231 whole entry, looked up): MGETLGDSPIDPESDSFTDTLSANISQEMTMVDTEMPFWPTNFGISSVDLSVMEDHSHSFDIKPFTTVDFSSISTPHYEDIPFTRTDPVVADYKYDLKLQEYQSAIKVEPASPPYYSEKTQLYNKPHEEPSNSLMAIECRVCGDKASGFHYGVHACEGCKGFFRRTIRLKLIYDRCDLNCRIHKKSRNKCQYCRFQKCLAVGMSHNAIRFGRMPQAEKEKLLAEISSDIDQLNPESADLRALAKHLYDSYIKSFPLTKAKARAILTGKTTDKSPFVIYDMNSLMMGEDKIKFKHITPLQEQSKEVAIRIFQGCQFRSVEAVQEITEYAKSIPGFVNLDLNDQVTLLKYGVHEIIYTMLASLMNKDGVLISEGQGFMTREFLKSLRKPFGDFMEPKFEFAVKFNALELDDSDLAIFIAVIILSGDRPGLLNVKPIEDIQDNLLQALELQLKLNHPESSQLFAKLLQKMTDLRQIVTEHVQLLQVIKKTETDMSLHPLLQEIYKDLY
Outline: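 Human hepatoma HepG2, transient MRTU transfection, 24 h treatment. mRNA reporter signal by RT-PCR plus capillary electrophoresis, fluorescence detection; fitted for increase over DMSO negative control.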

[18] = target: human Peroxisome Proliferator-activated Receptor alpha (PPARa), PPARA (gene 5465) (UniProt Q07869); assay: ATG_PPARa_TRANS: Attagene TRANS-FACTORIAL HepG2 Assay for human Peroxisome Proliferator-activated Receptor alpha (PPARa) (AID 2283001; active = hit-call score of the fitted dose curve at least 0.9, where 1 is the maximum;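 for AC50: potency for gain of reporter signal over DMSO so agonist or activator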)
human Peroxisome Proliferator-activated Receptor alpha (PPARa), PPARA (gene 5465), sequence (Q07869 whole entry, looked up, the tested form may be a part): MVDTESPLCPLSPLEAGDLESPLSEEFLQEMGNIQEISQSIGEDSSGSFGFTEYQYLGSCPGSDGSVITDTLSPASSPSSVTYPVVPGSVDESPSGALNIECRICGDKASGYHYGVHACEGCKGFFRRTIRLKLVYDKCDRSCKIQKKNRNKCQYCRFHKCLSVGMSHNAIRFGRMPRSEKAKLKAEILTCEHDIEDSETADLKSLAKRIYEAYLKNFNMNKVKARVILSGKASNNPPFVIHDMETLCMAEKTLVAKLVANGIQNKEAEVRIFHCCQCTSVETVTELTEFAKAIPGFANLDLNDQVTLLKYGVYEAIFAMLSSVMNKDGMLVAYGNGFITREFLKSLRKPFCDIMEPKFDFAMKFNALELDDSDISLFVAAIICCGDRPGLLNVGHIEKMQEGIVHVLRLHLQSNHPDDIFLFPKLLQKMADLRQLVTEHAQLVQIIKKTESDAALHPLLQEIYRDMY
Outline: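 Reporter transcripts from GAL4-UAS units in transfected HepG2 were quantified 24 h after dosing. Detection used reverse transcription, PCR, fluorescent primer extension and capillary electrophoresis, with DMSO as baseline.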

[19] = target: human Retinoic Acid Receptor gamma (RARg), RARG (gene 5916) (UniProt P13631); assay: ATG_RARg_TRANS: Attagene TRANS-FACTORIAL HepG2 Assay for human Retinoic Acid Receptor gamma (RARg) (AID 2283009; active = hit-call score of the fitted dose curve at least 0.9, where 1 is the maximum)
human Retinoic Acid Receptor gamma (RARg), RARG (gene 5916), sequence (P13631 whole entry, looked up, the tested form may be a part): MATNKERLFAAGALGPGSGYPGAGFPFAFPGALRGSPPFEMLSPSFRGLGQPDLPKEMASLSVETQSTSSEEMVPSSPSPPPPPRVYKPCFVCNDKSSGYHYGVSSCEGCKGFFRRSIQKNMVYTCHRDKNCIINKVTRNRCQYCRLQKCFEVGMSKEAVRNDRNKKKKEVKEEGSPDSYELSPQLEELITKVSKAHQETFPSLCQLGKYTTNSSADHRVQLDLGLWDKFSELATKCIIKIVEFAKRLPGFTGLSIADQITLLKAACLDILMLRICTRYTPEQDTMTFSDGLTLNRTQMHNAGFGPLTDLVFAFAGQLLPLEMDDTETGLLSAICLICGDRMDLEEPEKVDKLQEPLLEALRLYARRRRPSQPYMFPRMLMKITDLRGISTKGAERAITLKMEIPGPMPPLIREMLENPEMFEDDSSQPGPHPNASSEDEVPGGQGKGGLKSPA
Outline: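 HepG2 cells transiently transfected with multiplexed reporter units expressing chimeric RARg-GAL4 and GAL4-UAS-driven reporters; 24 h compound exposure. Reporter mRNA quantified by RT-PCR with fluorescent labelling and capillary electrophoresis; gain-of-signal fitted relative to DMSO baseline.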

[20] = BSK_3C_VCAM1: BioMAP Diversity Plus: 3C Assay for Vascular cell adhesion molecule 1 (VCAM1) Biomarker Activity (AID 2282999); settings: BioMAP 3C HUVEC, VCAM1 ELISA, cytokine-stimulated; actives raise or lower the signal
Outline: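 Endothelial cells from human umbilical vein are treated with test chemical. At 24 h, VCAM-1 is measured by ELISA, and responses in either direction are fitted relative to DMSO.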

Measured: AC50

NC(O)(C(F)(F)F)C(F)(F)F
inactive: [1] | [2] | [3] | [4] | [5] | [6] | [7] | [8] | [9] | [10] | [11] | [12] | [13] | [14]

O=C(F)C1(F)C(F)(F)C(F)(F)C(F)(F)C(F)(F)C1(F)F
inactive: [1] | [2] | [3] | [4] | [5] | [6] | [7] | [8] | [9] | [10] | [11] | [12] | [15] | [16] | [13] | [17]

NS(=O)(=O)C(F)(F)C(F)(F)C(F)(F)C(F)(F)C(F)(F)C(F)(F)F
active: [9] 19.6 µM | [10] 46.4 µM and 20.3 µM | [18] 28.2 µM | [13] 28.9 µM and 49.6 µM
inactive: [1] | [2] | [3] | [4] | [5] | [6] | [7] | [8] | [9] | [11] | [12] | [15] | [14] | [19]

CC(C)(C)c1cc(CCC(=O)NCCCCCCNC(=O)CCc2cc(C(C)(C)C)c(O)c(C(C)(C)C)c2)cc(C(C)(C)C)c1O
inactive: [1] | [2] | [3] | [4] | [5] | [6] | [7] | [8] | [9] | [20] | [10] | [12] | [13] | [17]
active: [14] 0.0823 µM

CCN(CCO)S(=O)(=O)C(F)(F)C(F)(F)C(F)(F)C(F)(F)C(F)(F)C(F)(F)C(F)(F)C(F)(F)F
active: [5] 110 µM | [6] 15.4 µM | [8] 55.1 µM and 9.9 µM | [9] 8.1 µM | [10] 20.9 µM and 43.5 µM | [12] 50.8 µM and 9.21 µM | [13] 8.37 µM and 10.7 µM
inactive: [1] | [2] | [3] | [4] | [7] | [9] | [18] | [11] | [14]

O=S(=O)(OCC(F)(F)F)C(F)(F)C(F)(F)C(F)(F)C(F)(F)F
inactive: [1] | [2] | [3] | [6] | [8] | [9] | [20] | [10] | [18] | [12] | [15] | [13] | [14]
active: [4] 62.7 µM | [5] 45.6 µM | [7] 89.1 µM | [9] 38.5 µM | [17] 107 µM

NCC(F)(F)C(F)(F)C(F)(F)C(F)(F)C(F)(F)C(F)(F)C(F)(F)C(F)(F)F
inactive: [1] | [2] | [3] | [4] | [5] | [6] | [7] | [8] | [9] | [10] | [18] | [12] | [15] | [16] | [13] | [17] | [14] | [19]
